Where a chain is given by its changes, count along the chain named.
Key:
Assay in all cases: PBM; 200 nM protein, PBS
Conditions in all cases: dsDNA, one strand shown
HOXB9 [1] = target: HOXB9 (Homo sapiens, UniProt P17482 171-250, T197M)
HOXA4 [2] = target: HOXA4 (Homo sapiens, UniProt Q00056 201-287, W262R)
HOXC9 [3] = target: HOXC9 (Homo sapiens, UniProt P31274 178-260, K195R)
VENTX = target: T1, VENTX (Homo sapiens, UniProt O95231 78-163)
T1 sequence: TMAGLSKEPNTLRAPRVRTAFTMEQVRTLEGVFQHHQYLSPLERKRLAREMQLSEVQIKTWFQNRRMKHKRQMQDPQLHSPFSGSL

HOXA7 [4] = target: HOXA7 (Homo sapiens, UniProt P31268 116-202)
PAX4 [5] = target: T2, PAX4 (Homo sapiens, UniProt O43316 9-242)
T2 sequence: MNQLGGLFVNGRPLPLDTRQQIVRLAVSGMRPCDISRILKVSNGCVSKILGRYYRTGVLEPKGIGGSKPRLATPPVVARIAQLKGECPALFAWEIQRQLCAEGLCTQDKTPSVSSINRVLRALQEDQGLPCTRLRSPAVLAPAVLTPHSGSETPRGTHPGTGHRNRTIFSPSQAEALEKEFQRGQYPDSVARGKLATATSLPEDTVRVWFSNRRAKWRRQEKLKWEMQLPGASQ

HOXB9 [6] = target: HOXB9 (Homo sapiens, UniProt P17482 171-250)
HOXC9 [7] = target: HOXC9 (Homo sapiens, UniProt P31274 178-260)
HOXC9 [8] = target: HOXC9 (Homo sapiens, UniProt P31274 178-260, R193K)
HOXA4 [9] = target: HOXA4 (Homo sapiens, UniProt Q00056 201-287)
HOXC10 = HOXC10 (Homo sapiens, UniProt Q9NYD6 254-340, K271E)
VAX1 = VAX1 (Homo sapiens, UniProt Q5SQQ9 86-172)
HOXB9 [10] = target: HOXB9 (Homo sapiens, UniProt P17482 171-250, R186Q)
HOXC9 [11] = target: HOXC9 (Homo sapiens, UniProt P31274 178-260, R222W)
PAX4 [12] = target: T3, PAX4 (Homo sapiens, UniProt O43316 9-242, R227W)
T3 sequence: T2 sequence with R219W

HOXA2 [13] = target: HOXA2 (Homo sapiens, UniProt O43364 129-215, Y150S)
HOXA7 [14] = target: HOXA7 (Homo sapiens, UniProt P31268 116-202, W177C)
HOXA2 [15] = target: HOXA2 (Homo sapiens, UniProt O43364 129-215)
HOXB6 = HOXB6 (Homo sapiens, UniProt P17509 132-218)
Chain of HOXB6 (P17509 132-218): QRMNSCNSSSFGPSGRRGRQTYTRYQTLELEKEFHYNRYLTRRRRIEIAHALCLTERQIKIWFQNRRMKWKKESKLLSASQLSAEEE

Chain of VAX1 (Q5SQQ9 86-172): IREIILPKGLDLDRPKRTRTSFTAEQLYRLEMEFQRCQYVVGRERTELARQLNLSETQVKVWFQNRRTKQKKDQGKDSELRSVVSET
Chain of HOXA2 (Homo sapiens, UniProt O43364 129-215, Y150S) (O43364 129-215 Y150S): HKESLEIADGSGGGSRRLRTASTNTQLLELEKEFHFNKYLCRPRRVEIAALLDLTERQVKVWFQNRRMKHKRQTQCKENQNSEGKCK
Chain of HOXA4 (Homo sapiens, UniProt Q00056 201-287, W262R) (Q00056 201-287 W262R): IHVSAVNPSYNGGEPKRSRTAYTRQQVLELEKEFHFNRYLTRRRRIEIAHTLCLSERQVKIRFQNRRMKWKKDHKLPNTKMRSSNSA
Chain of HOXA2 (Homo sapiens, UniProt O43364 129-215) (O43364 129-215): as the sequence (O43364 129-215 Y150S) above, with S22Y counted along it
Chain of HOXA7 (Homo sapiens, UniProt P31268 116-202, W177C) (P31268 116-202 W177C): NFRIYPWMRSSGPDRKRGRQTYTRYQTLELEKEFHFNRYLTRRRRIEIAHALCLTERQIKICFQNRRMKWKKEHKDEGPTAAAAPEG
Chain of HOXA4 (Homo sapiens, UniProt Q00056 201-287) (Q00056 201-287): as the sequence (Q00056 201-287 W262R) above, with R62W counted along it
Chain of HOXA7 (Homo sapiens, UniProt P31268 116-202) (P31268 116-202): as the sequence (P31268 116-202 W177C) above, with C62W counted along it
Chain of HOXB9 (Homo sapiens, UniProt P17482 171-250, T197M) (P17482 171-250 T197M): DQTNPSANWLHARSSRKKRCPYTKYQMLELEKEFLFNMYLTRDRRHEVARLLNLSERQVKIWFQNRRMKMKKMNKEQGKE
Chain of HOXC9 (Homo sapiens, UniProt P31274 178-260) (P31274 178-260): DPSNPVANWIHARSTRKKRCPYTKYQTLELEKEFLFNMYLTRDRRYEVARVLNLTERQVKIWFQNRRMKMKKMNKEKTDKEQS
Chain of HOXC9 (Homo sapiens, UniProt P31274 178-260, R193K) (P31274 178-260 R193K): as the sequence (P31274 178-260) above, with R16K counted along it
Chain of HOXB9 (Homo sapiens, UniProt P17482 171-250) (P17482 171-250): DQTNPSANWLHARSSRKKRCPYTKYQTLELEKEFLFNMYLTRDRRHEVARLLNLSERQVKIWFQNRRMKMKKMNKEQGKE
Chain of HOXB9 (Homo sapiens, UniProt P17482 171-250, R186Q) (P17482 171-250 R186Q): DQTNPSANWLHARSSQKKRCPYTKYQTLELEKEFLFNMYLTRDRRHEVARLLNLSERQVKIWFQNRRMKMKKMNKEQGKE
Chain of HOXC9 (Homo sapiens, UniProt P31274 178-260, R222W) (P31274 178-260 R222W): as the sequence (P31274 178-260) above, with R45W counted along it
Chain of HOXC10 (Q9NYD6 254-340 K271E): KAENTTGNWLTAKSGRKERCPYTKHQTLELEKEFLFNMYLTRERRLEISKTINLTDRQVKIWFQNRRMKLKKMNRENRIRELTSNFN
Chain of HOXC9 (Homo sapiens, UniProt P31274 178-260, K195R) (P31274 178-260 K195R): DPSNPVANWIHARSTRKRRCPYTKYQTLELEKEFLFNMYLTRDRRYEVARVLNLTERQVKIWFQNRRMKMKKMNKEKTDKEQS

## ATCAATTA
HOXB9 [1]
  binding signal: 10.1 upbm affinity estimate (log intensity, higher = more binding, comparable within an allelic series)
HOXA4 [2]
  binding signal: 10.7 upbm affinity estimate (log intensity, higher = more binding, comparable within an allelic series)
HOXC9 [3]
  binding signal: 12.5 upbm affinity estimate (log intensity, higher = more binding, comparable within an allelic series)
VENTX
  binding signal: 12.7 upbm affinity estimate (log intensity, higher = more binding, comparable within an allelic series)
HOXA7 [4]
  binding signal: 11.7 upbm affinity estimate (log intensity, higher = more binding, comparable within an allelic series)
PAX4 [5]
  binding signal: 12.4 upbm affinity estimate (log intensity, higher = more binding, comparable within an allelic series)
HOXB9 [6]
  binding signal: 11.7 upbm affinity estimate (log intensity, higher = more binding, comparable within an allelic series)
HOXC9 [7]
  binding signal: 12.6 upbm affinity estimate (log intensity, higher = more binding, comparable within an allelic series)
HOXC9 [8]
  binding signal: 12.6 upbm affinity estimate (log intensity, higher = more binding, comparable within an allelic series)
HOXA4 [9]
  binding signal: 14.1 upbm affinity estimate (log intensity, higher = more binding, comparable within an allelic series)
HOXC10
  binding signal: 11.9 upbm affinity estimate (log intensity, higher = more binding, comparable within an allelic series)
VAX1
  binding signal: 13.3 upbm affinity estimate (log intensity, higher = more binding, comparable within an allelic series)
HOXB9 [10]
  binding signal: 11.5 upbm affinity estimate (log intensity, higher = more binding, comparable within an allelic series)
HOXC9 [11]
  binding signal: 11.1 upbm affinity estimate (log intensity, higher = more binding, comparable within an allelic series)
PAX4 [12]
  binding signal: 11 upbm affinity estimate (log intensity, higher = more binding, comparable within an allelic series)
HOXA2 [13]
  binding signal: 10.9 upbm affinity estimate (log intensity, higher = more binding, comparable within an allelic series)
HOXA7 [14]
  binding signal: 8.98 upbm affinity estimate (log intensity, higher = more binding, comparable within an allelic series)
HOXA2 [15]
  binding signal: 12.7 upbm affinity estimate (log intensity, higher = more binding, comparable within an allelic series)
HOXB6
  binding signal: 12.1 upbm affinity estimate (log intensity, higher = more binding, comparable within an allelic series)

## AACAATTA
HOXA4 [2]
  binding signal: 10.6 upbm affinity estimate (log intensity, higher = more binding, comparable within an allelic series)
HOXA7 [4]
  binding signal: 11.2 upbm affinity estimate (log intensity, higher = more binding, comparable within an allelic series)
HOXA4 [9]
  binding signal: 13.6 upbm affinity estimate (log intensity, higher = more binding, comparable within an allelic series)
HOXA7 [14]
  binding signal: 8.96 upbm affinity estimate (log intensity, higher = more binding, comparable within an allelic series)

## CTAATTAG
HOXA4 [2]
  binding signal: 10.8 upbm affinity estimate (log intensity, higher = more binding, comparable within an allelic series)
VENTX
  binding signal: 13.5 upbm affinity estimate (log intensity, higher = more binding, comparable within an allelic series)
HOXA7 [4]
  binding signal: 11.9 upbm affinity estimate (log intensity, higher = more binding, comparable within an allelic series)
PAX4 [5]
  binding signal: 13 upbm affinity estimate (log intensity, higher = more binding, comparable within an allelic series)
HOXA4 [9]
  binding signal: 14.2 upbm affinity estimate (log intensity, higher = more binding, comparable within an allelic series)
VAX1
  binding signal: 14.1 upbm affinity estimate (log intensity, higher = more binding, comparable within an allelic series)
PAX4 [12]
  binding signal: 11.7 upbm affinity estimate (log intensity, higher = more binding, comparable within an allelic series)
HOXA2 [13]
  binding signal: 10.9 upbm affinity estimate (log intensity, higher = more binding, comparable within an allelic series)
HOXA7 [14]
  binding signal: 8.87 upbm affinity estimate (log intensity, higher = more binding, comparable within an allelic series)
HOXA2 [15]
  binding signal: 13.4 upbm affinity estimate (log intensity, higher = more binding, comparable within an allelic series)
HOXB6
  binding signal: 12.2 upbm affinity estimate (log intensity, higher = more binding, comparable within an allelic series)

## AATTAGTC
PAX4 [5]
  binding signal: 12.2 upbm affinity estimate (log intensity, higher = more binding, comparable within an allelic series)
PAX4 [12]
  binding signal: 10.9 upbm affinity estimate (log intensity, higher = more binding, comparable within an allelic series)

## ATAATTGA
HOXB9 [1]
  binding signal: 9.97 upbm affinity estimate (log intensity, higher = more binding, comparable within an allelic series)
HOXA4 [2]
  binding signal: 10.6 upbm affinity estimate (log intensity, higher = more binding, comparable within an allelic series)
HOXA7 [4]
  binding signal: 11.2 upbm affinity estimate (log intensity, higher = more binding, comparable within an allelic series)
HOXA4 [9]
  binding signal: 13.7 upbm affinity estimate (log intensity, higher = more binding, comparable within an allelic series)
HOXA7 [14]
  binding signal: 8.94 upbm affinity estimate (log intensity, higher = more binding, comparable within an allelic series)
HOXB6
  binding signal: 11.7 upbm affinity estimate (log intensity, higher = more binding, comparable within an allelic series)

## CAATTACC
HOXA7 [4]
  binding signal: 11.4 upbm affinity estimate (log intensity, higher = more binding, comparable within an allelic series)
VAX1
  binding signal: 12.8 upbm affinity estimate (log intensity, higher = more binding, comparable within an allelic series)
HOXA7 [14]
  binding signal: 8.84 upbm affinity estimate (log intensity, higher = more binding, comparable within an allelic series)
HOXB6
  binding signal: 11.8 upbm affinity estimate (log intensity, higher = more binding, comparable within an allelic series)

## TCAATTAA
HOXA4 [2]
  binding signal: 10.7 upbm affinity estimate (log intensity, higher = more binding, comparable within an allelic series)
VENTX
  binding signal: 12.4 upbm affinity estimate (log intensity, higher = more binding, comparable within an allelic series)
HOXA7 [4]
  binding signal: 11.5 upbm affinity estimate (log intensity, higher = more binding, comparable within an allelic series)
HOXA4 [9]
  binding signal: 13.9 upbm affinity estimate (log intensity, higher = more binding, comparable within an allelic series)
VAX1
  binding signal: 13.3 upbm affinity estimate (log intensity, higher = more binding, comparable within an allelic series)
HOXA2 [13]
  binding signal: 10.7 upbm affinity estimate (log intensity, higher = more binding, comparable within an allelic series)
HOXA7 [14]
  binding signal: 8.86 upbm affinity estimate (log intensity, higher = more binding, comparable within an allelic series)
HOXA2 [15]
  binding signal: 12.4 upbm affinity estimate (log intensity, higher = more binding, comparable within an allelic series)
HOXB6
  binding signal: 11.9 upbm affinity estimate (log intensity, higher = more binding, comparable within an allelic series)

— publication PMC11006913
